# In PubChem BioAssay (NCATS):
# “And” between values parts separate entries of the source, which are not always exact repeats. Equal values may be shown once. Results filed as inconclusive are left out. Unmarked numbers belong to inactive results. The source made the active and inactive calls. Unless noted, calls follow the shape of the dose curve; as a rule, active = well fitted curve in the direction sought with a large enough effect; inconclusive = small, poorly fitted or top-dose-only effect, or another doubt; inactive = no such curve, though single readings can be large; an effect the other way counts as inactive or inconclusive.
# Legend:
# [1] = S16 Schwann cell viability assay (CellTiter-Glo assay) (AID 624031);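 also: cellular ATP luminescence as a viability measure; plate controls were DMSO-treated cells for no effect and cell-free wells for full effect; nearly all actives have a fitted effect of over 70% in size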
# Method in brief: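 This viability control uses native rat S16 Schwann cells grown in DMEM plus 10% FBS. After a 24 h compound treatment at 37 °C, CellTiter-Glo luminescence reports ATP content, scaled against DMSO-treated and cell-free wells.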
# AA1029 = assay: qHTS profiling for inhibitors of Plasmodium falciparum proliferation (AID 504749); also: nearly all actives have a fitted effect of over 60% in size; also: potency is read from the fitted curve at half-maximal effect; conditions: P. falciparum in erythrocytes, SYBR Green DNA, 72 h; series mostly up to 28.7 µM
# Method in brief: (§1)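 In a 72 h erythrocytic culture (37 C, humidified, 5% CO2) at 2.5% hematocrit and 0.3% starting parasitemia, compounds were tested; SYBR Green I in detergent lysis buffer stained parasite DNA overnight.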
# AS120 = assay: as above; conditions: P. falciparum in erythrocytes, SYBR Green DNA, 72 h; series mostly up to 28.7 µM
# Method in brief: as §1
# ATS189 = assay: as above; conditions: P. falciparum in erythrocytes, SYBR Green DNA, 72 h; series mostly up to 28.7 µM
# Method in brief: as §1
# ATS95 = assay: as above; conditions: P. falciparum in erythrocytes, SYBR Green DNA, 72 h; series mostly up to 28.7 µM
# Method in brief: as §1
# CP211 = assay: as above; conditions: P. falciparum in erythrocytes, SYBR Green DNA, 72 h; series mostly up to 28.7 µM
# Method in brief: as §1
# CP215 = assay: as above; conditions: P. falciparum in erythrocytes, SYBR Green DNA, 72 h; series mostly up to 28.7 µM
# Method in brief: as §1
# CP217 = assay: as above; conditions: P. falciparum in erythrocytes, SYBR Green DNA, 72 h; series mostly up to 28.7 µM
# Method in brief: as §1
# CP247 = assay: as above; conditions: P. falciparum in erythrocytes, SYBR Green DNA, 72 h; series mostly up to 28.7 µM
# Method in brief: as §1
# CP250 = assay: as above; conditions: P. falciparum in erythrocytes, SYBR Green DNA, 72 h; series mostly up to 12.8 µM
# Method in brief: as §1
# CP252 = assay: as above; conditions: P. falciparum in erythrocytes, SYBR Green DNA, 72 h; series mostly up to 12.8 µM
# Method in brief: as §1
# CP256 = assay: as above; conditions: P. falciparum in erythrocytes, SYBR Green DNA, 72 h; series mostly up to 28.7 µM
# Method in brief: as §1
# CP269 = assay: as above; conditions: P. falciparum in erythrocytes, SYBR Green DNA, 72 h; series mostly up to 28.7 µM
# Method in brief: as §1
# ECU = assay: as above; conditions: P. falciparum in erythrocytes, SYBR Green DNA, 72 h; series mostly up to 28.7 µM
# Method in brief: as §1
# N140 = assay: as above; conditions: P. falciparum in erythrocytes, SYBR Green DNA, 72 h; series mostly up to 28.7 µM
# Method in brief: as §1
# TAB109 = assay: as above; conditions: P. falciparum in erythrocytes, SYBR Green DNA, 72 h; series mostly up to 12.8 µM
# Method in brief: as §1
# TAB165 = assay: as above; conditions: P. falciparum in erythrocytes, SYBR Green DNA, 72 h; series mostly up to 28.7 µM
# Method in brief: as §1
# [2] = molecular target: Peroxisome proliferator-activated receptor delta (Homo sapiens) (UniProt Q03181); assay: qHTS assay for small molecule antagonists of peroxisome proliferator-activated receptor delta signaling (AID 588535; active = well fitted inhibition curve with a large enough effect in the signal ratio, with a control signal flat, not every such curve was filed as active; the % refers to the signal ratio)
# Method in brief: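 Antagonist-mode qHTS using GeneBLAzer PPAR-delta-UAS-bla HEK293T cells; compound exposure 18 hrs at 37 C over a titration. Ratiometric CCF4 fluorescence at 460/530 nm; concentration-response points fitted to the Hill equation.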
# [3] = qHTS assay for small molecule activators of the p53 signaling pathway (AID 651743; active = well fitted activation curve with a large enough effect in the signal ratio, not every such curve was filed as active; the % refers to the signal ratio; also: % of control where 0% means no effect); conditions: HCT-116 p53RE-bla, beta-lactamase FRET ratio, 16 h; activation: active compounds read high
# Method in brief: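 A beta-lactamase reporter under p53 response element control, stably carried by HCT-116 cells, reported pathway activation. Test compounds were applied for 16 hours at 37 C, and fluorescence was measured 2 hours after adding the B/G FRET substrate.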
# [4] = qHTS assay for small molecule agonists of the antioxidant response element (ARE) signaling pathway measured by Nrf2-dependant transcriptional activity - cell viability counter screen (AID 720653; active = well fitted curve in the direction sought with a large enough effect in the repeat runs; an effect the other way counts as inactive or inconclusive; also: % is scaled to controls: 0 for no effect and ±100 for the full control effect); conditions: ARE-bla HepG2 viability, CellTiter-Glo ATP luminescence, 16 h; active compounds read low
# Method in brief: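 Cytotoxicity counter screen: intracellular ATP quantified by CellTiter-Glo luminescence in the same ARE-bla HepG2 plates, after 16 h compound exposure and a 2 h beta-lactamase substrate step.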
# Peroxisome proliferator-activated receptor delta (Homo sapiens), sequence (Q03181 whole entry, looked up): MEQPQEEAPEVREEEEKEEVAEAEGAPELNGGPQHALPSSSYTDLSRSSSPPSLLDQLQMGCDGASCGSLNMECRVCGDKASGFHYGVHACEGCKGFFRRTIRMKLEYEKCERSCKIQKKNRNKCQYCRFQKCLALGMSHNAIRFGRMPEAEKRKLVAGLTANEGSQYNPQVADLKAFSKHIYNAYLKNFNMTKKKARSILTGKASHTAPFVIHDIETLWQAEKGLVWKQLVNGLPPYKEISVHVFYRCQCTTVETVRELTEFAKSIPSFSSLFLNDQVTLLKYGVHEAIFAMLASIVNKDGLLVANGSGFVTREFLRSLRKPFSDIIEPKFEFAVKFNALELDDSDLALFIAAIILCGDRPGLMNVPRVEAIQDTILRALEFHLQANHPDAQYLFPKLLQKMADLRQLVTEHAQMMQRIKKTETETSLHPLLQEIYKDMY
smiles,measurement,setting,value
C=CC1CN2CCC1CC2C(OC(=O)OCC)c1ccnc2ccc(OC)cc12 (stereo unspecified),Potency,[1],inactive
same,Potency,AA1029,5.01 µM (active)
same,Potency,AS120,7.94 µM (active)
same,Potency,ATS189,5.62 µM (active)
same,Potency,ATS95,3.98 µM (active)
same,Potency,CP211,15.1 µM (active)
same,Potency,CP215,12 µM (active)
same,Potency,CP217,7.94 µM (active)
same,Potency,CP247,7.94 µM (active)
same,Potency,CP250,12.6 µM (active)
same,Potency,CP252,8.91 µM (active)
same,Potency,CP256,11.2 µM (active)
same,Potency,CP269,9.53 µM (active)
same,Potency,ECU,3.98 µM (active)
same,Potency,N140,11.2 µM (active)
same,Potency,TAB109,4.47 µM (active)
same,Potency,TAB165,0.501 µM (active)
CCCCCCCCCc1ccc(O)cc1,Potency,[2],inactive
same,activation,[3],-1.55% and -0.009%
same,max response,[4],-6.51% and -5.9%
CNC(=O)Oc1cccc2c1OC(C)(C)O2,Potency,[2],inactive
same,activation,[3],0.009%
same,max response,[4],-5.36%
O=c1ccc2cc(O[C@H]3O[C@@H](CO)[C@@H](O)[C@@H](O)[C@@H]3O)c(O)cc2o1,Potency,[1],inactive
same,Potency,AA1029,inactive
same,Potency,AS120,inactive
same,Potency,ATS189,inactive
same,Potency,ATS95,inactive
same,Potency,CP211,inactive
same,Potency,CP215,inactive
same,Potency,CP217,inactive
same,Potency,CP247,inactive
same,Potency,CP250,inactive
same,Potency,CP252,inactive
same,Potency,CP256,inactive
same,Potency,CP269,inactive
same,Potency,ECU,inactive
same,Potency,N140,inactive
same,Potency,TAB109,inactive
same,Potency,TAB165,inactive
O=C1C=C2C=CC3C[C@@]2(O1)C1CCCCN31 (stereo partly specified),Potency,[1],inactive
same,Potency,AA1029,12.6 µM (active)
same,Potency,AS120,10 µM (active)
same,Potency,ATS189,11.2 µM (active)
same,Potency,ATS95,10 µM (active)
same,Potency,CP211,13.5 µM (active)
same,Potency,CP215,10.7 µM (active)
same,Potency,CP217,8.91 µM (active)
same,Potency,CP247,11.2 µM (active)
same,Potency,CP250,12.6 µM (active)
same,Potency,CP252,11.2 µM (active)
same,Potency,CP256,11.2 µM (active)
same,Potency,CP269,15.1 µM (active)
same,Potency,ECU,11.2 µM (active)
same,Potency,N140,12.6 µM (active)
same,Potency,TAB109,5.01 µM (active)
same,Potency,TAB165,11.2 µM (active)
CNC(C)[C@@H](O)c1ccccc1 (stereo partly specified),Potency,[1],inactive
same,Potency,AA1029,inactive
same,Potency,AS120,inactive
same,Potency,ATS189,inactive
same,Potency,ATS95,inactive
same,Potency,CP211,inactive
same,Potency,CP215,inactive
same,Potency,CP217,inactive
same,Potency,CP247,inactive
same,Potency,CP250,inactive
same,Potency,CP252,inactive
same,Potency,CP256,inactive
same,Potency,CP269,inactive
same,Potency,ECU,inactive
same,Potency,N140,inactive
same,Potency,TAB109,inactive
same,Potency,TAB165,inactive
CCS(=O)CCSP(=O)(OC)OC (stereo unspecified),Potency,[2],inactive
same,activation,[3],-0.772%
same,max response,[4],-6.55%
CCC(C)C1O[C@]2(C=CC1C)CC1CC(C/C=C(\C)[C@H](OC3CC(OC)C(O[C@H]4CC(OC)[C@@H](O)C(C)O4)C(C)O3)[C@@H](C)/C=C/C=C3\COC4C(O)C(C)=C[C@H](C(=O)O1)[C@@]34O)O2 (stereo partly specified),Potency,[1],inactive
same,Potency,AA1029,11.2 µM (active)
same,Potency,AS120,10 µM (active)
same,Potency,ATS189,11.2 µM (active)
same,Potency,ATS95,10 µM (active)
same,Potency,CP211,12 µM (active)
same,Potency,CP215,13.5 µM (active)
same,Potency,CP217,10 µM (active)
same,Potency,CP247,8.91 µM (active)
same,Potency,CP250,11.2 µM (active)
same,Potency,CP252,11.2 µM (active)
same,Potency,CP256,6.31 µM (active)
same,Potency,CP269,15.1 µM (active)
same,Potency,ECU,8.91 µM (active)
same,Potency,N140,10 µM (active)
same,Potency,TAB109,8.91 µM (active)
same,Potency,TAB165,12.6 µM (active)
CCC(=O)Nc1ccc(Cl)c(Cl)c1,activation,[3],4.6%
same,max response,[4],-7.64%
CC(C)N1C(=O)c2ccccc2NS1(=O)=O,Potency,[2],inactive
same,activation,[3],2.08%
same,max response,[4],7.65%
CCCCSP(=O)(SCCCC)SCCCC,Potency,[2],inactive
same,activation,[3],-2.51%
same,max response,[4],12.3%
CCc1cccc(C)c1N(C(=O)CCl)C(C)COC (stereo unspecified),activation,[3],-2.17%
same,max response,[4],-0.37%
COc1nc(NC(C)C)nc(NC(C)C)n1,Potency,[2],inactive
same,activation,[3],-5.88%
same,max response,[4],5.54%
N#Cc1c(Cl)cccc1Cl,Potency,[2],inactive
same,activation,[3],-3.69%
same,max response,[4],0.251%
CC(C)(C)C(=O)C(Oc1ccc(Cl)cc1)n1cncn1 (stereo unspecified),Potency,[2],inactive
same,activation,[3],-0.546% and 1.4%
same,max response,[4],5.28% and -3.18%
COP(N)(=O)SC (stereo unspecified),Potency,[2],inactive
same,activation,[3],0.404% and 2.15%
same,max response,[4],9.18% and -6.05%
O=C(O)COc1cc(Cl)c(Cl)cc1Cl,Potency,[2],inactive
same,max response,[4],-9.62%
CC(C)Nc1nc(Cl)nc(NC(C)C)n1,Potency,[2],inactive
same,activation,[3],-2.19%
same,max response,[4],-2.76%
